This is part of a sample that, as a whole, favours compounds with a hit. Of some 83,000 tested, about 20% had one in any assay.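 Activity criterion: percent growth below 10, measured after cells in 96-well plates were exposed to a single compound concentration for 48 hours.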 Calls of active or inactive are those of the source.
Experiments:
Assay in all cases: NCI-60 one-dose screen, 48 h (100 = growth as untreated, 0 = no growth, -100 = all killed)
Details in all cases: 10 µM unless noted
[1] = tested on: SK-MEL-2 melanoma
[2] = tested on: EKVX NSCLC
[3] = tested on: SN12C renal
[4] = tested on: TK-10 renal
[5] = tested on: ACHN renal
[6] = tested on: CAKI-1 renal
[7] = tested on: A498 renal
[8] = tested on: CCRF-CEM leukemia
[9] = tested on: MOLT-4 leukemia
[10] = tested on: UO-31 renal

Measured: growth

C(/C=C/c1ccccc1)=Nc1ccc(CCc2ccc(N=C/C=C/c3ccccc3)cc2)cc1
active: [5] 6.67%
inactive: [1] 41.5% | [2] 121% | [3] 92.7% | [4] 93.8% | [6] 41.7% | [7] 109% | [8] 95.3% | [9] 78.2%

Cc1[nH]c(C(=O)Nc2cccc(OC3CCNCC3)c2)c(Cl)c1Cl
inactive: [1] 88.4% | [2] 86.1% | [3] 70.3% | [4] 123% | [5] 62.8% | [6] 70.3% | [7] 25.1% | [8] 55.3% | [9] 41.5%

C=CCOC(=O)C1=C(C)NC(=O)NC1c1c(Cl)n(C)c2ccccc12 (configuration not stated)
active: [8] -49.5%
inactive: [1] 112% | [2] 98.2% | [3] 96.9% | [4] 102% | [5] 99.7% | [6] 94.3% | [7] 101% | [9] 98.5%

O=C1N[C@@H]2[C@@H](O)[C@@H](O)[C@H](O)C[C@H]2c2cc3c(c(O)c21)OCCO3
active: [1] -48.7% | [2] -14.3% | [3] -9.95% | [4] -11.9% | [5] -14.5% | [6] 4.9% | [7] -29.7% | [8] -6.07% | [9] -0.799%

CCCCC(=O)Nc1ncc(Cc2ccccc2Cl)s1
inactive: [1] 55.8% | [2] 57.6% | [3] 42.4% | [10] 44.6% | [4] 62.8% | [5] 61.4% | [7] 48.5% | [8] 57.3% | [9] 28.5%

COCC[C@H]1CCC/C=C/[C@@H]2C[C@H](O)C[C@H]2[C@H](O)/C=C/C(=O)O1
active: [1] -3.55% | [2] 4.95% | [3] 8.16% | [4] -38.5% | [5] 4.75% | [6] -18.6% | [7] -31.1% | [9] 7.61%
inactive: [8] 17.6%

O=C(O)c1cn(C2CC2)c2cc(N3CCN(C(=O)N/N=C/c4ccccc4)CC3)c(F)cc2c1=O
inactive: [1] 98.7% | [2] 101% | [3] 112% | [10] 74% | [4] 96.5% | [5] 101% | [7] 109% | [8] 96.9% | [9] 85.4%

COc1cccc(OC)c1Oc1c(-c2nc3ccccc3s2)c(C)nn1-c1ccccc1
inactive: [1] 90.6% | [2] 71.9% | [3] 82.6% | [4] 94.7% | [5] 72.8% | [6] 44.9% | [7] 82.3% | [8] 62.9% | [9] 51.2%

Cc1nn(-c2ccccc2)c(/N=C/N(C)C)c1/C=C/C(=O)c1ccc(Cl)cc1
inactive: [1] 99.4% | [2] 77.4% | [3] 82.5% | [4] 104% | [5] 102% | [6] 50.4% | [7] 92.6% | [8] 66.6% | [9] 60.9%

COc1ccc2nc3ccccc3c(NCc3ccc(F)cc3)c2c1
active: [10] -8.18% | [5] 5.65% | [7] -8.16% | [9] 0.544%
inactive: [1] 35% | [2] 22.4% | [3] 17% | [4] 37.8% | [8] 18.4%

CC/C=C1/C(=O)C=C[C@@H]1C/C=C\CCCC(=O)OC
active: [8] -6.12% | [9] 3.09%
inactive: [1] 90.7% | [2] 101% | [3] 18.8% | [4] 107% | [5] 46.9% | [6] 60.6% | [7] 102%

COc1cc(Nc2ncccc2NC(=O)c2cn(Cc3cccc(Oc4ccccc4)c3)nn2)cc(OC)c1
inactive: [1] 95.7% | [2] 75% | [3] 84.2% | [4] 100% | [5] 86.1% | [6] 83.9% | [7] 76.2% | [8] 84.5% | [9] 59.6%

COc1ccc(C2=NN(C(C)=O)C(c3ccc(Oc4ccnc5cc(Cl)ccc45)c(OC)c3)C2)cc1 (configuration not stated)
inactive: [1] 42.4% | [2] 62% | [3] 68.7% | [4] 36.6% | [5] 22.9% | [6] 47.9% | [7] 66.3% | [8] 85.7% | [9] 78.9%

O=C(NCc1ccccc1O)c1cccc2ccccc12
inactive: [1] 86.4% | [2] 82.1% | [3] 64.9% | [4] 98.5% | [5] 72.4% | [6] 91.9% | [7] 56% | [8] 101% | [9] 79%

CCOC(=O)C1=C(C)N=C2SC=C(c3ccccc3)N2[C@H]1c1cn[nH]c1-c1ccc(Cl)cc1
active: [6] -15.1% | [8] -19.8% | [9] -7.33%
inactive: [1] 65.6% | [2] 72.3% | [3] 48.8% | [4] 63.3% | [5] 41.1% | [7] 68.8%

COc1ccc(C2=NN(C(=O)c3cc(OC)c(OC)c(OC)c3)C(c3ccc(N(C)C)cc3)C2)cc1 (configuration not stated)
inactive: [1] 66.5% | [2] 35.6% | [3] 31.3% | [4] 56.5% | [5] 25.8% | [6] 39.1% | [8] 26.7% | [9] 18.9%
active: [7] -1.92%

COC(=O)/C(CCC=C(C)C)=C1\[C@@H](OC(C)=O)C[C@@]2(C)[C@H]1CC(=O)[C@H]1[C@@]3(C)CCC(N4CCCC4)[C@@H](C)[C@@H]3CC[C@@]12C (some centres not stated)
active: [9] 9.72%
inactive: [1] 105% | [2] 91.9% | [3] 89% | [4] 102% | [5] 104% | [6] 106% | [7] 105% | [8] 78.2%

N/C(=N\c1nc2ccccc2s1)NC(=NC1CCCCC1)NC1CCCCC1
active: [8] -1.74% | [9] 4%
inactive: [1] 41% | [2] 45.7% | [3] 33.8% | [4] 69.2% | [5] 17.1% | [6] 23.2% | [7] 45.8%

O=[N+]([O-])/C(=C\c1ccco1)c1ccccc1Cl
inactive: [1] 60.6% | [2] 83.1% | [3] 78.4% | [4] 82.8% | [5] 81.1% | [6] 67% | [7] 41.9% | [8] 60.5% | [9] 74.1%

C/C(C=O)=C\c1ccc2c(c1)OCO2
inactive: [1] 109% | [2] 102% | [3] 110% | [10] 102% | [4] 90.7% | [5] 113% | [7] 68% | [9] 116%
active: [8] -5.12%

N#Cc1c(N2CCOCC2)nc(=S)[nH]c1-c1ccccc1
inactive: [1] 41.8% | [2] 56.8% | [3] 73.7% | [10] 76.9% | [4] 57.6% | [5] 73.9% | [7] 13.7% | [8] 62.3% | [9] 73.6%

COc1cc(C(=O)/C=C/c2c(-c3cccs3)nc3ccccn23)cc(OC)c1OC
inactive: [1] 10.7% | [8] 12.3%
active: [2] 4.84% | [3] 4.93% | [4] 0.55% | [5] -23.4% | [6] -5.58% | [7] -21.8% | [9] -0.559%

CN1CCN(Cc2ccc(NC(=O)c3cncc(C#Cc4cnn5ccccc45)c3)cc2C(F)(F)F)CC1
active: [1] -27% | [2] -3.23% | [3] -1.07% | [4] 7.73% | [5] 2.54% | [6] -9.06% | [7] -11.7% | [8] 6.17% | [9] 1.84%

COc1ccc(C2=C/C(=C\c3ccc(Cl)cc3)C(=O)N2/N=C/c2ccc(Cl)cc2)cc1
inactive: [1] 107% | [2] 93.8% | [3] 87.7% | [4] 87.2% | [5] 98.3% | [6] 90.5% | [7] 103% | [8] 100% | [9] 92%

Cc1ccc(/C=C(\C#N)C(=O)Nc2ncc(Cc3cc(Cl)ccc3Cl)s2)o1
inactive: [1] 45.9% | [2] 60.4% | [3] 58.9% | [10] 31.7% | [4] 44.1% | [5] 45.4% | [7] 40.5% | [8] 55.4% | [9] 40.7%

CC1O[C@@H]2C[C@@](O)([C@H]1O)n1c3ccccc3c3c4c(c5c6ccccc6n2c5c31)C(=O)NC4=O (some centres not stated)
inactive: [1] 75.4% | [2] 68.7% | [3] 55.1% | [10] 24.8% | [4] 79.6% | [5] 19.3% | [7] 42.4% | [8] 27.9% | [9] 10.5%

C[C@@H]1CC[C@@]2(OC1)O[C@H]1C[C@H]3[C@@H]4CC=C5C[C@@H](O[C@@H]6O[C@H](CO)[C@@H](O[C@@H]7O[C@@H](CO)[C@H](O)[C@H]7O)[C@H](O)[C@H]6O[C@@H]6O[C@@H](C)[C@H](O)[C@@H](O)[C@H]6O)CC[C@]5(C)[C@H]4CC[C@]3(C)[C@H]1[C@@H]2C
active: [1] -87% | [2] -66.6% | [3] -97.4% | [4] -81.2% | [5] -98.3% | [6] -93.4% | [7] -95.6% | [8] -74.2% | [9] -60%

FC(F)(F)c1[nH]ncc1-c1nc2c(N3CCCCC3)cc3[nH]ncc3c2c2c1CCCC2
inactive: [2] 13.2%
active: [1] -34% | [3] 2.49% | [4] 1.88% | [5] 4.67% | [6] 5.43% | [7] -71.6% | [8] 4.61% | [9] -0.165%

— PubChem BioAssay (NCI)
